This is an account of results in PubChem BioAssay (NCI).

Compounds without any hit were thinned out: in the full panel of roughly 83,000, 20% have a hit.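 Cells were grown in 96-well plates and exposed to the test compound at a single concentration for 48 hours; results are reported as percent growth, with values below 10 considered active.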 A number with no mark means an inactive call. Calls of active or inactive are those of the source.

Test systems include SR leukemia; RPMI-8226 leukemia; OVCAR-8 ovarian; OVCAR-5 ovarian; OVCAR-4 ovarian; SK-OV-3 ovarian; IGROV1 ovarian; OVCAR-3 ovarian; HS 578T breast; NCI/ADR-RES ovarian; T-47D breast; BT-549 breast; MDA-MB-435 melanoma; SW-620 colon; MCF7 breast; HCT-116 colon; HCC-2998 colon; KM12 colon; MDA-MB-468 breast.
Holding throughout (assay): NCI-60 one-dose screen, 48 h (100 = growth as untreated, 0 = no growth, -100 = all killed)
Common to all, as to conditions: 10 µM unless noted

Take `CCCCCCCCc1ccc(C(=O)Nc2cccc(P(=O)(O)O)c2)cc1`: the growth is 87.7% in the assay with SR leukemia; 96.4% with RPMI-8226 leukemia; 99.7% with OVCAR-8 ovarian; 116% in the assay on OVCAR-5 ovarian; 111% in the assay on OVCAR-4 ovarian; 112% in the assay with SK-OV-3 ovarian. Also, the growth is 108% in the assay on IGROV1 ovarian; 106% in the assay on OVCAR-3 ovarian; 102% with HS 578T breast; 101% in the assay with NCI/ADR-RES ovarian; 125% with T-47D breast; 110% with BT-549 breast. Besides, the growth with MDA-MB-435 melanoma is 103%; with SW-620 colon, 100%; in the assay with MCF7 breast it was 91.8%; in the assay on HCT-116 colon it was 94.3%; in the assay with HCC-2998 colon, 114%; with KM12 colon, 103%. Also, the growth in the assay on MDA-MB-468 breast was 88.7%.

Take `COc1cccc(-c2nc(Nc3ccc(S(N)(=O)=O)cc3)c3ccccc3n2)c1`: the growth in the assay with SR leukemia was 23.6%; with RPMI-8226 leukemia it was 6.94% (active); with OVCAR-8 ovarian, 35.5%; in the assay with OVCAR-5 ovarian, 72.5%; with OVCAR-4 ovarian, 35.1%; in the assay on SK-OV-3 ovarian, 73.5%. Besides, the growth was 42.4% with IGROV1 ovarian; 22.9% with OVCAR-3 ovarian; 44% in the assay with HS 578T breast; 26.4% in the assay on NCI/ADR-RES ovarian; 20.9% in the assay on T-47D breast; 54.5% in the assay with BT-549 breast. For the same molecule, the growth was 38.8% with MDA-MB-435 melanoma; 36.1% in the assay with SW-620 colon; 19.8% with MCF7 breast; 32.2% in the assay on HCT-116 colon; 6.44% (active) in the assay with HCC-2998 colon; 6.75% (active) in the assay with KM12 colon. In the assay with MDA-MB-468 breast, the growth is 24%.

With `CNS(=O)(=O)c1ccc(Nc2ccc(C(F)(F)F)cc2)c(-c2cn(C)cn2)c1`, the growth was 51.6% with SR leukemia; 35.6% in the assay with RPMI-8226 leukemia; 52.6% with OVCAR-8 ovarian; 68.3% with OVCAR-5 ovarian; 70.1% in the assay on OVCAR-4 ovarian; 86.8% in the assay on SK-OV-3 ovarian. Also, the growth with IGROV1 ovarian is 35.5%; in the assay on OVCAR-3 ovarian, 54.7%; in the assay on HS 578T breast, 59.6%; in the assay on NCI/ADR-RES ovarian it was 35%; in the assay on T-47D breast, 47.7%; in the assay with BT-549 breast it was 58.7%. In addition, the growth in the assay on MDA-MB-435 melanoma is 55.5%; with SW-620 colon it was 70.9%; with MCF7 breast, 42.3%; in the assay on HCT-116 colon it was 49.4%; in the assay on HCC-2998 colon it was 43.6%; in the assay with KM12 colon it was 35.9%. Moreover, in the assay with MDA-MB-468 breast, the growth was -1.31% (active).

Turning to `Cn1cc(-c2nnc(N)nc2-c2c[nH]c3ccc(Br)cc23)c2cc(Br)cnc21`, the growth is 23.8% with SR leukemia; 41.6% in the assay with RPMI-8226 leukemia; 59.4% in the assay on OVCAR-8 ovarian; 73.8% in the assay with OVCAR-5 ovarian; 45.6% in the assay on OVCAR-4 ovarian; 89.2% with SK-OV-3 ovarian. The growth is 46.4% in the assay with IGROV1 ovarian; 55.8% with OVCAR-3 ovarian; 59.2% in the assay with HS 578T breast; 64.5% in the assay on NCI/ADR-RES ovarian; 47.7% in the assay with T-47D breast; 50.2% with BT-549 breast. For the same molecule, the growth was 33.6% in the assay on MDA-MB-435 melanoma; 75.1% in the assay with SW-620 colon; 29.8% in the assay with MCF7 breast; 44.8% in the assay with HCT-116 colon; 72.7% in the assay on HCC-2998 colon; 49.3% in the assay on KM12 colon. The growth with MDA-MB-468 breast is 25%.

With `C/C(=N\N=C1/C(=O)Nc2ccccc21)c1ccc2c(c1)Nc1ccccc1S2`, the growth with SR leukemia was 44.5%; in the assay on RPMI-8226 leukemia it was 38.7%; in the assay on OVCAR-8 ovarian, 56%; in the assay on OVCAR-5 ovarian it was 83.7%; in the assay with OVCAR-4 ovarian, 37.4%; in the assay with SK-OV-3 ovarian, 101%. Moreover, the growth in the assay on IGROV1 ovarian was 45.6%; in the assay on OVCAR-3 ovarian, 34.9%; with HS 578T breast, 72.1%; in the assay on NCI/ADR-RES ovarian, 59.4%; in the assay with T-47D breast, 26.8%; in the assay with BT-549 breast, 43.9%. The growth in the assay on MDA-MB-435 melanoma was -52.5% (active); with SW-620 colon it was 63.5%; in the assay on MCF7 breast it was 22.2%; in the assay with HCT-116 colon it was 16.2%; in the assay on HCC-2998 colon it was 75.7%; with KM12 colon, 66.4%. The growth with MDA-MB-468 breast was 34.6%.

Turning to `C#CCOc1cc(N(CC)CC)ccc1C(C(=O)NC(C)(C)C)N(C(=O)C1CCc2cc(F)ccc2O1)c1cc(C)cc(C)c1` (configuration not stated), the growth is 20.4% with SR leukemia; 17.6% with RPMI-8226 leukemia; 34.1% with OVCAR-8 ovarian; 49.7% with OVCAR-5 ovarian; 36.8% in the assay on OVCAR-4 ovarian; 46.7% in the assay with SK-OV-3 ovarian. Besides, the growth in the assay on IGROV1 ovarian is 61.9%; in the assay on OVCAR-3 ovarian it was 30.5%; with HS 578T breast, 53.7%; in the assay on NCI/ADR-RES ovarian, 41.9%; in the assay on T-47D breast, 18.8%; with BT-549 breast it was 43.1%. Moreover, the growth in the assay with MDA-MB-435 melanoma was 47.1%; in the assay with SW-620 colon it was 36.4%; in the assay with MCF7 breast, 14.9%; with HCT-116 colon it was 11.4%; with HCC-2998 colon, 54.6%; with KM12 colon, 25.9%. Moreover, in the assay on MDA-MB-468 breast, the growth was 24.3%.

Regarding `NS(=O)(=O)c1ccc(NNC(=O)CCC(=O)c2ccccc2)cc1`, the growth is 86.8% with SR leukemia; 105% in the assay with RPMI-8226 leukemia; 101% with OVCAR-8 ovarian; 112% with OVCAR-5 ovarian; 99.2% with OVCAR-4 ovarian; 104% in the assay with SK-OV-3 ovarian. For the same molecule, the growth with IGROV1 ovarian was 102%; with OVCAR-3 ovarian, 114%; in the assay on HS 578T breast, 94.7%; in the assay with NCI/ADR-RES ovarian it was 109%; with T-47D breast, 87.5%; in the assay with BT-549 breast, 104%. The growth is 105% with MDA-MB-435 melanoma; 102% with SW-620 colon; 90.5% in the assay on MCF7 breast; 99% in the assay with HCT-116 colon; 109% in the assay on HCC-2998 colon; 104% with KM12 colon. Further, the growth with MDA-MB-468 breast is 93.3%.

On to `S=C(Nc1ccccc1)Nc1ccc(OCc2nc3ccccc3[nH]2)cc1`, for which the growth in the assay on SR leukemia is 32.5%; in the assay with RPMI-8226 leukemia, 39.2%; in the assay on OVCAR-8 ovarian it was 35.8%; in the assay with OVCAR-5 ovarian, 66.3%; in the assay with OVCAR-4 ovarian it was 38.9%; with SK-OV-3 ovarian, 86.6%. Further, the growth is 56.3% in the assay on IGROV1 ovarian; 29% with OVCAR-3 ovarian; 50.6% with HS 578T breast; 43% in the assay on NCI/ADR-RES ovarian; 36.1% with T-47D breast; 49.4% in the assay with BT-549 breast. The growth is 24.6% in the assay on MDA-MB-435 melanoma; 48% in the assay on SW-620 colon; 20.2% with MCF7 breast; 35.6% in the assay with HCT-116 colon; 17.3% in the assay on HCC-2998 colon; -32% (active) with KM12 colon. Also, in the assay with MDA-MB-468 breast, the growth is 21.9%.
